Publication PMC7826789 (International Journal of Molecular Sciences, 2021)

tested on: TESK1; conditions: Compound Concentration (nM):1000
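Further: KINOMEscan scanMAX binding as percent activity remaining versus control; lower means stronger binding.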

Percent Control, inactive:
CN1CCN(C(=O)c2ccc(NC(=O)Nc3ccc(N(C)c4ccnc(Nc5ccc(CS(C)(=O)=O)cc5)n4)cc3)cc2)CC1.Cl [GW830263A] 100%
COc1cc2ncnc(Nc3ccc4c(cnn4Cc4ccccc4)c3)c2cc1OC.Cl [GW282449A] 100%
CC1=C(C(=O)Nc2ccc3[nH]ncc3c2)C(c2ccc3ccccc3c2)CC(=O)N1 (stereo not shown) [GSK270822A] 99%
O=C(Nc1n[nH]c2nc(-c3ccc(O)cc3)c(Br)cc12)C1CC1 [SB-725317] 100%
CCS(=O)(=O)c1ccc(OC)c(Nc2ncc(-c3cccc(F)c3)o2)c1 [GW621970X] 89%
COc1ccc2cc(-c3c(-c4ccncc4)nc(-c4ccc(S(C)(=O)=O)cc4C)n3C)ccc2c1 [SB-633825] 91%
COc1ccccc1-c1cc(/C=C2\C(=O)Nc3ncc(Br)cc32)cc(Br)c1O [GW442130X] 100%
CN(C)c1cc2c(Nc3ccc4c(cnn4Cc4ccccc4)c3)ncnc2cn1 [GW282974X] 87%
COc1ccc2[nH]c3c4[nH]c5ccc(OC)cc5c4c4c(c3c2c1)C(=O)NC4=O [GW296115X] 90%
COc1cccc(-n2ncc3c(N/N=C/c4ccncc4)ncnc32)c1 [GW784752X] 85%
CC1=C(C(=O)Nc2ccc3[nH]ncc3c2)C(c2ccc(Cl)c(Cl)c2)CC(=O)N1 (stereo not shown) [GSK299115A] 100%
COc1ccc(COc2ccc(Cc3cnc(N)nc3N)cc2OC)cc1 [GW632580X] 99%
NS(=O)(=O)c1ccc(N/N=C2\C(=O)Nc3ccc(Cl)cc32)cc1 [GW280670X] 100%
COc1cccc(-c2c[nH]c3c(N/N=C/c4ccncc4)ncnc23)c1 [GW814408X] 97%
COC(=O)Nc1nc2ccc(Oc3ccc(NC(=O)Nc4cc(C(F)(F)F)ccc4F)cc3)cc2s1.Cl [GW693917A] 77%
COc1ccc2c(-c3ccnc(Nc4cccc(OC(F)(F)F)c4)n3)cnn2n1 [GW810372X] 70%
NS(=O)(=O)c1ccc(N/N=C2\C(=O)Nc3ccc(-c4cnco4)cc32)cc1 [GW276655] 77%
Cl.c1ccc(Cc2nc3ccc(Nc4ncnc5ccccc45)cc3[nH]2)cc1 [GR269666A] 100%
C/C(Nc1ccc(S(N)(=O)=O)cc1)=C1/C(=O)Nc2ccccc21 [GW335962X] 100%
COc1cc(N2CCN(C(C)C)CC2)ccc1Nc1nc(Nc2ccc(F)cc2C(=O)NC[C@@H](O)CO)c2cc[nH]c2n1 [GSK1392956A] 92%
Nc1ncnc2occ(-c3ccc(NC(=O)Nc4cc(C(F)(F)F)ccc4F)cc3)c12 [GW770249X] 100%
CC(C)COC(=O)c1ccc2c(c1)/C(=C/Nc1ccc(S(N)(=O)=O)cc1)C(=O)N2 [GW416981X] 100%
Cl.O=C(Nc1ccc(Oc2ccc3[nH]c(NC(=O)c4ccccc4)nc3c2)cc1)Nc1cc(C(F)(F)F)ccc1F [GW709042A] 96%
CCc1ccc(Oc2nccc(-c3c(-c4ccc(F)cc4)ncn3C3CCNCC3)n2)cc1 [SB-242719] 99%
COc1cc(C)c(N(C)C(=O)CN(C)C)cc1Nc1nc(Nc2cccc(F)c2C(N)=O)c2cc[nH]c2n1 [GSK2219385] 92%
NS(=O)(=O)c1ccc(Nc2ncc(-c3ccccc3)o2)cc1 [GW572399X] 100%
CCS(=O)(=O)c1ccc(OC)c(Nc2ncc(-c3cccc(OC)c3)o2)c1 [GW580509X] 100%
C[C@@H](Oc1cc(-n2cnc3ccc(OC4CCN(C)CC4)cc32)sc1C(N)=O)c1ccccc1Cl [GSK579289A] 72%
COc1cc2ncn(-c3cc(O[C@H](C)c4ccccc4Cl)c(C(N)=O)s3)c2cc1OC [GSK237701A] 100%
O=C1Nc2ccc(C(=O)c3ccco3)cc2C1=Cc1cc(Cl)c(O)c(Cl)c1 [GW406108X] 100%
Cc1cc(O)cc(C)c1/C=C/c1cncc(C(N)=O)c1 [GW435821X] 100%
COc1cc(/C=N/Nc2ncnc3[nH]ncc23)ccc1O [GW578748X] 94%
COc1cc(C=NNc2ncnc3c2cnn3-c2ccccc2)ccc1O [GW513184X] 100%
NS(=O)(=O)c1ccc(N/N=C2\C(=O)Nc3ccc(C(=O)NCCc4c[nH]cn4)cc32)cc1 [GW300660X] 100%
Cl.O=C(Nc1ccc(Oc2ccc3[nH]c(NC(=O)c4ccco4)nc3c2)cc1)Nc1cc(C(F)(F)F)ccc1F [GW683134A] 71%
CN(C)CCNC(=O)Nc1ccc(N(C)c2ccnc(Nc3ccc(CS(C)(=O)=O)cc3)n2)cc1.Cl [GW830900A] 100%
CCn1c(-c2nonc2N)nc2c(C#CC(C)(C)O)nc(OCCNC)cc21.Cl [GSK949675] 100%
NS(=O)(=O)c1ccc(N/N=C2\C(=O)Nc3ccc(C(=O)NCc4ccncc4)cc32)cc1 [GW300657X] 100%
Cl.O=S1CCN(Cc2ccc(-c3ccc4ncnc(Nc5ccc(OCc6ccccc6)c(F)c5)c4c3)o2)CC1 [GW576924A] 100%
Cl.O=C(O[C@H]1CN[C@H](C#Cc2cc3ncnc(Nc4ccc5c(cnn5Cc5ccccc5)c4)c3s2)C1)N1CCOCC1 [GSK200398A] 96%
